Columns and labels:
Assay in all cases: lowest phenotypically active concentration; higher = less potent
Conditions in all cases: treatment time: 24 h
[1] = test system: HepG2-CANX-COX4
Summary of the method: (§1)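 Four wells per concentration (0.3, 1, 3 or 9 µM) were treated for 24 h in each of fifteen gene-edited reporter lines from A549, HepG2 and WPMY1 cells, then imaged live. After normalising live-cell features to solvent control wells, deviation was defined as ≥3 of 4 wells lying past the 95th percentile of control Euclidean distances. Reproducibility was defined as a median replicate Pearson correlation above the 95th percentile of non-replicates. Both had to hold for phenotypic activity.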

[2] = test system: HepG2-GM130-SQSTM1
Summary of the method: as §1

[3] = test system: HepG2-TUBA1B-RELA
Summary of the method: as §1

[4] = test system: WPMY1-ACTB-RAB5A
Summary of the method: as §1

[5] = test system: WPMY1-GM130-SQSTM1
Summary of the method: as §1

[6] = test system: WPMY1-TUBA1B-RELA
Summary of the method: as §1

[7] = test system: WPMY1-CANX-COX4
Summary of the method: as §1

[8] = test system: WPMY1-TP53BP1-CLTA
Summary of the method: as §1

| Compound | lowest phenotypically active concentration [1] [µM] | lowest phenotypically active concentration [2] [µM] | lowest phenotypically active concentration [3] [µM] | lowest phenotypically active concentration [4] [µM] | lowest phenotypically active concentration [5] [µM] | lowest phenotypically active concentration [6] [µM] | lowest phenotypically active concentration [7] [µM] | lowest phenotypically active concentration [8] [µM] |
| --- | --- | --- | --- | --- | --- | --- | --- | --- |
| COc1ccc(Cl)cc1NC(=O)Nc1cc(C)nc2ccccc12 | 1 | 3 | 3 |  |  |  |  |  |
| O=C1Cc2cc(CCN3CCN(c4nsc5ccccc45)CC3)c(Cl)cc2N1 [ziprasidone] |  | 3 | 3 |  |  |  |  |  |
| CC(CN(C)C)CN1c2ccccc2Sc2ccccc21.CC(CN(C)C)CN1c2ccccc2Sc2ccccc21 (stereo unspecified) [alimemazine] |  | 9 | 9 | 9 | ≤ 0.3 | 9 |  |  |
| O=c1cc(N2CCOCC2)oc2c(-c3cccc4c3sc3ccccc34)cccc12 | 3 | 1 | 1 | 1 | 3 | 9 | 1 | 3 |
| O=C(CCCN1CCC(O)(c2ccc(Cl)cc2)CC1)c1ccc(F)cc1 [haloperidol] |  | 9 | 9 |  | 9 |  |  |  |
| CNCCCC12CCC(c3ccccc31)c1ccccc12 [maprotiline] |  | 9 | 3 | 9 | 9 | 9 | 9 | 9 |
| CC1=C(/C=C/C(C)=C\C=C\C(C)=C\C(=O)O)C(C)(C)CCC1 [tretinoin] | ≤ 0.3 | 9 |  | 1 | ≤ 0.3 | 3 | 1 | 1 |
| Clc1ccc2c(c1)C(N1CCNCC1)=Nc1ccccc1O2 [amoxapine] |  | 9 | 3 | 9 |  | 9 |  |  |
| CCCc1cc(C)n(C)c(=O)c1CN(C)C(=O)c1cc(-c2ccc(N3CCN(C(C)C)CC3)nc2)cc2c1cnn2C(C)C |  | 3 |  | 3 | 3 | 9 | 3 | 9 |
| COCCCC/C(=N/OCCN)c1ccc(C(F)(F)F)cc1 [fluvoxamine] |  |  | 9 | 9 |  |  |  |  |
| CCOC(=O)c1c(CSc2ccccc2)n(C)c2cc(Br)c(O)c(CN(C)C)c12 [arbidol] | 9 | 9 | 9 |  | 9 |  |  |  |

Reference: the supplement of paper PMC7411054
